HTR5A inv ag = counter-screen for OPRM1-OPRD1 inverse agonists: human HTR5A inverse agonism; P47898; HTR5A cell line, luminescence; inhibition, % at 9.3 µM; hit rate 0.083% among 340,000; AID 504634; in the data active means inhibition mostly above about 23%, no sharp cut-off; inactive means mostly below about 18%;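 further: 0% = cells with DMSO and 100% = no-cell wells with DMSO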
HTR5A ag ctr = counter-screen for OPRM1-OPRD1 agonists: human HTR5A agonism | hit rate 0.61% among 340,000 | activation, % at 9.3 µM | HTR5A agonist assay, luminescence, cell-based; in the data active means activation mostly above about 9.5%, no sharp cut-off; inactive means mostly below about 7.6%;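 further: 0% = cells with vehicle only and 100% = reference agonist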
OPRM1-OPRD1 inv = mu-delta opioid heterodimer inverse agonism; P35372+P41143; hit rate 0.21% among 340,000; AID 504357; inhibition, % at 9.3 µM; cell-based MOR-DOR heterodimer luminescence; in the data active means inhibition above about 22%, passing the limit was not always enough;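 further: 0% = cells with DMSO and 100% = wells without cells with DMSO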
Target sequence (P35372 whole entry, looked up): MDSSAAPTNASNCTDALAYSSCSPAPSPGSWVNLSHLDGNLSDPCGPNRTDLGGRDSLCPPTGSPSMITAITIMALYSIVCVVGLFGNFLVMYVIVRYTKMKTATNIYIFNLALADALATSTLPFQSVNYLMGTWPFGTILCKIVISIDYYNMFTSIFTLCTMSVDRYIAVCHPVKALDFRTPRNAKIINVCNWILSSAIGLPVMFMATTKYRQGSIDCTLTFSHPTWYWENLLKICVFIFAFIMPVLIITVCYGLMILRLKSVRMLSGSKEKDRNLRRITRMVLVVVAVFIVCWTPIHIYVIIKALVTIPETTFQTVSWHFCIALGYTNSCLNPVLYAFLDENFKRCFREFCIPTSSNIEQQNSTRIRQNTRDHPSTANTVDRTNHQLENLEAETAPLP
Target sequence (P41143 whole entry, looked up): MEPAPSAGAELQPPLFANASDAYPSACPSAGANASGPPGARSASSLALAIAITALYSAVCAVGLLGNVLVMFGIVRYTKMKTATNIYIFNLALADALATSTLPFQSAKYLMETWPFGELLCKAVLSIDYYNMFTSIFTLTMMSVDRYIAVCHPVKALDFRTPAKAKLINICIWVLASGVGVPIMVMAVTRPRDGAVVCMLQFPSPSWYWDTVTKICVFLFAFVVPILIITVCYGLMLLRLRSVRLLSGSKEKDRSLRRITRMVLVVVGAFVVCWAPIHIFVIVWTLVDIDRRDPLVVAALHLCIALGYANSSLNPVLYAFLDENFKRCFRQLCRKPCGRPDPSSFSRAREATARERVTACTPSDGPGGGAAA
MOR-DOR ag = agonists of human mu-delta opioid receptor heterodimerization; activation, % at 9.3 µM; cells, OPRM1-OPRD1 heterodimerization, luminescence; hit rate 0.3% among 340,000;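 further: 0% = vehicle-treated cells and 100% = reference agonist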
OPRM1-D1 ag cf = confirmation of human OPRM1-OPRD1 heterodimerization agonists; cells, MOR-DOR heterodimerization, luminescence complementation; shares compounds with MOR-DOR ag; activation, % at 9.3 µM; hit rate 45% among 830;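 further: 0% = vehicle-treated cells and 100% = reference agonist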
HTR5A ag counter = HTR5A agonism, opioid heterodimer counter-screen. shares compounds with MOR-DOR ag. HTR5A agonist counterscreen, cell luminescence. activation, % at 9.3 µM. hit rate 8% among 830; in the data active means activation above about 17%;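 further: 0% = vehicle-treated cells and 100% = reference agonist response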
* marks the source's active call; other numbers are inactive results; i = inactive; x = not tested or not shown. In the library only some 1.1% were active in any assay of this set; here they are far more common. Unless noted, no stated cut-off is given here; in the data, active means activation above about 18%; inactive means the rest.

SMILES	HTR5A inv ag	HTR5A ag ctr	OPRM1-OPRD1 inv	MOR-DOR ag	others
COc1ccc(C(=O)N/N=C/C23CC[C@@H](O)CC2(O)CC[C@@H]2[C@@H]3CCC3(C)C(C4=CC(=O)OC4)CCC23O)cc1 (stereo partly specified)	19	30*	-169	34*
CC(=O)C1CCC2(O)C3CCC4=CC(=O)CCC4(C)C3CCC12C (stereo unspecified)	9	-2	19	-4
CC1=NNC(=O)C1Br (stereo unspecified)	-1	0	12	-3
O=c1c2ccccc2nc(/C=C/c2ccc(O)cc2)n1-c1cccc(O)c1	-25	9.8*	12	-2
C#CC1(O)C=CC2C3CCC4=CC(=O)CCC4C3CCC21CC (stereo unspecified)	10	-3	-3	1
COC(=O)C1=C(c2ccc(F)cc2F)C[C@@H]2CC[C@H]1N2C(=O)N1CCC(O)CC1	-14	7	-12	2
CC(C)c1ccc(-n2c(O)c(C=NCCN3CCNCC3)c(=O)[nH]c2=S)cc1	-39	10*	-4	1
COC(=O)C1=C(c2cccc(Cl)c2)C[C@@H]2CC[C@H]1N2C(=O)NCC1CC1	-4	5	-28	5
C#CC1(O)CCC2C3CCC4=CC(=O)CCC4=C3C=CC21C (stereo unspecified)	-43	11*	2	0
O=P(O)(O)CN1CCNCCN(CP(=O)(O)O)CCNCC1	-25	6	15	-3
COc1cccc2c1N=C1CCCC3CN(C(C)=O)CCC123 (stereo unspecified)	-2	0	12	-2
C[C@@H]1O[C@@H](O[C@H]2C[C@@H](O)[C@]3(CO)[C@H]4[C@H](O)C[C@]5(C)[C@@H](C6COC(=O)C6)CC[C@]5(O)[C@@H]4CC[C@]3(O)C2)[C@H](O)[C@H](O)[C@H]1O (stereo partly specified)	-81	27	-404	73*
CCOc1cccc(CNCCc2c(C)[nH]c3ccc(OC(F)(F)F)cc23)c1O	-63	16*	-111	20*
Cc1ccc2[nH]c(C)c(CCNCc3ccco3)c2c1	5	-1	-2	0
N#Cc1cc2c(nc1SCC(=O)Nc1ccc(Cl)cc1)C1CCN2CC1	-2	12*	-4	1
Cc1cc(C)cc(N2C(=O)NC(=O)/C(=C\c3cccn3-c3ccccc3)C2=O)c1	-23	12	-7	1
COC1C(C)OC(OC2CC(C)(O)Cc3cc4c(c(O)c32)C(=O)c2c(O)cc3c(c2C4=O)OC2OC3(C)C(O)C(N(C)C)C2O)C(OC)C1(C)OC (stereo unspecified)	6	-2	-26	6
CN1CC[C@]23c4c5ccc(O)c4OC2[C@H](O)C=CC3[C@H]1C5 (stereo partly specified)	-1	0	x	x	HTR5A ag counter=5
COc1cc2c(cc1OC)C13CCN4CC5=CCOC(CC(=O)O)C(C5CC41)C3N2 (stereo unspecified)	-10	3	6	-1
Cc1cc(N2CCN(C)CC2)nc2ccccc12	-34	9.1*	1	0
COc1ccc(-n2c(/C=C/c3ccc(O)cc3)nc3ccccc3c2=O)cc1	-38	10.0*	-5	1
COC(=O)C1=C(c2ccc(F)cc2OCc2ccccc2)C[C@@H]2CC[C@H]1N2C(=O)NCCN1CCOCC1	7	-3	-4	1
NCCc1c[nH]c2ccccc12	-7	50*	-11	2
CN1CCC23c4c5ccc(O)c4O[C@@H]2[C@H](O)C=CC3C1C5 (stereo partly specified)	5	-2	x	x
COc1cc2c(c(OC)c1OC)-c1ccc(SC)c(=O)cc1C(NC(C)=O)CC2 (stereo unspecified)	-4	1	7	-2
SMILES	HTR5A inv ag	HTR5A ag ctr	OPRM1-OPRD1 inv	MOR-DOR ag	others
CC12CCC(=O)C=C1CC(N1CC1)C1C2CCC2(C)C(O)CCC12 (stereo unspecified)	-18	5	14	-3
Cc1ccc(C(=O)Nc2ccc(Cl)cc2C(=O)c2ccccc2)cc1	-39	11*	-43	7
c1coc(CNCCc2c[nH]c3ccccc23)c1	-50	13*	9	-2
COC(=O)C12OCC34C(CC5C(C)=C(O)C(=O)CC5(C)C3C(O)C1O)OC(=O)C(OC(=O)/C=C(\C)C(C)C)C24 (stereo unspecified)	4	-1	15	-4
CCN1/C(=C\C=C\C2=[N+](CC)c3ccccc3C2(C)C)C(C)(C)c2ccccc21	38*	-11	-53	8
CN(C)c1ccc(C(=O)N/N=C/C23CC[C@@H](O)CC2(O)CC[C@@H]2[C@@H]3CCC3(C)C(C4=CC(=O)OC4)CCC23O)cc1 (stereo partly specified)	6	35*	-301	59*
N#Cc1cc2c(nc1SCC(=O)Nc1cc(Cl)ccc1Cl)C1CCN2CC1	-1	0	3	-1
CCC(=O)C(CCN1CCOCC1)(c1ccccc1)c1ccccc1	3	1	i	271*	OPRM1-D1 ag cf=250*;HTR5A ag counter=-1
Cc1ccc(-n2c(O)c(C=NCCN3CCNCC3)c(=O)[nH]c2=S)cc1	2	-1	5	-1
S=c1[nH]c2ccccc2[nH]1	-29	10*	16	-3
C[C@@H]1O[C@@H](O[C@@H]2C=C3CC[C@@H]4C(CC[C@]5(C)[C@@H](c6ccc(=O)oc6)CC[C@]45O)[C@@]3(C)CC2)[C@H](O)[C@H](O)[C@H]1O (stereo partly specified)	-65	22*	-393	68*
CC1OC(OC2CC(O)C3(CO)C4C(O)CC5(C)C(C6=CC(=O)OC6)CCC5(O)C4CCC3(O)C2)C(O)C(O)C1O (stereo unspecified)	0	26*	-404	80*	OPRM1-D1 ag cf=5;HTR5A ag counter=3
CC(=O)OC1CC(OC2C(O)CC(OC3C(O)CC(OC4CCC5(C)C(CCC6C5CCC5(C)C(C7=CC(=O)OC7)CCC65O)C4)OC3C)OC2C)OC(C)C1OC1OC(CO)C(O)C(O)C1O (stereo unspecified)	-146	37*	-349	68*
CCC(COC(=O)c1cc(OC)c(OC)c(OC)c1)(c1ccccc1)N(C)C (stereo unspecified)	17	-5	-294	54*	OPRM1-D1 ag cf=51*;HTR5A ag counter=14
O=C(Cc1ccccc1F)N1CCN(CC(=O)N2CCCC2)CC1	12	-3	8	-2
CC(=O)NCCc1c[nH]c2ccccc12	9	0	-1	0
Cc1cccc(CCNCc2cc3ccc(C)cc3[nH]c2=O)c1	-43	12*	5	-1
N#CC(CCN1CCOCC1)(c1ccccc1)c1ccccc1	2	-1	21	-4
O=c1c2ccccc2nc(/C=C/c2ccc(O)cc2)n1-c1ccc(O)cc1	11	-3	-12	3
Cc1cc(C)cc(N2C(=O)NC(=O)/C(=C\c3cccn3-c3ccc(Cl)cc3)C2=O)c1	-51	14*	-7	1
